# Screening data as filed in PubChem BioAssay.
# Compounds with a hit are over-represented: about 11% of the library has one in this group of screens.
# L3MBTL1 block – L3MBTL1 (human) inhibition; Q9Y468; AlphaScreen L3MBTL1–H3K9me1 peptide binding; Potency, µM (doses to about 57.1 µM), inactives show at the highest dose activity, negative = inhibition, usual class: inhibitors; hit rate 0.66% among 230,000; further: potency means the concentration at half of the fitted maximal effect; on the % scale 0 is the no-effect control and ±100 the full control effect; nearly all actives have a fitted effect of over 60% in size
#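 AlphaScreen assay: L3MBTL1 (50 nM final) was preincubated 30 min at room temperature with biotinylated H3(1-15)K9me1 peptide (75 nM final), then 30 min with library compounds; streptavidin donor and nickel chelate acceptor beads (10 ug/mL final) added, 30 min dark.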
# HP1b chromo inh – inhibitors of HP1-beta chromodomain binding to methylated histone tails; AlphaScreen HP1-beta / biotin-H3K9me3 peptide binding; P83916; Potency, µM (series often up to 114 µM), for inactives: top-dose activity change, negative = inhibition, most hits filed as inhibitors; hit rate 0.56% among 390,000; further: potency means the concentration at half of the fitted maximal effect; nearly all actives have a fitted effect of over 70% in size
#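 HP1-beta protein (50 nM final) preincubated 30 min at room temperature with biotinylated H3(1-18)K9me3 peptide (50 nM) in PBS pH 7.4, 0.01% Tween-20, then compound added for 30 min. AlphaScreen streptavidin donor/nickel chelate acceptor beads (10 ug/mL final), 30 min dark, luminescence read.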
# G9a block – inhibitors of human histone lysine methyltransferase G9a | Q96KQ7 | G9a H3K9 monomethylation, AlphaScreen, 2 h | Potency, µM (highest dose often 102 µM), for the others: at the highest dose activity, negative = inhibition, actives largely listed as inhibitors | hit rate 8.8% among 350,000 | AID 504332; further: potency means the concentration at half of the fitted maximal effect; on the % scale 0 is the no-effect control and ±100 the full control effect; nearly all actives have a fitted effect of over 75% in size
#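 Signal arises when biotinylated H3K9 peptide, once monomethylated, bridges streptavidin donor and antibody-captured acceptor beads. Enzyme at 20 nM was preincubated 15 min with test compounds; peptide 500 nM and SAM 20 uM then reacted for 2 h.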
# JMJD2A Tudor inh – blocks the human JMJD2A Tudor domain | O75164 | AlphaScreen JMJD2A-Tudor / H3K4me3 peptide binding | Potency, µM (series often up to 114 µM), without a hit: at the top dose activity change, negative = inhibition, most hits filed as inhibitors | hit rate 4.4% among 390,000 | AID 504339; further: potency means the concentration at half of the fitted maximal effect; on the % scale 0 is the no-effect control and ±100 the full control effect; nearly all actives have a fitted effect of over 50% in size
# BAZ2B block – blocks human BAZ2B; Potency, µM (doses to about 114 µM), inactives show at the highest dose activity change, negative = inhibition, most hits filed as inhibitors; AlphaScreen BAZ2B-H3K14Ac peptide displacement; Q9UIF8; hit rate 4.4% among 360,000; further: potency means the concentration at half of the fitted maximal effect; on the % scale 0 is the no-effect control and ±100 the full control effect; nearly all actives have a fitted effect of over 60% in size
# Target sequence (Q9UIF8 whole entry, looked up): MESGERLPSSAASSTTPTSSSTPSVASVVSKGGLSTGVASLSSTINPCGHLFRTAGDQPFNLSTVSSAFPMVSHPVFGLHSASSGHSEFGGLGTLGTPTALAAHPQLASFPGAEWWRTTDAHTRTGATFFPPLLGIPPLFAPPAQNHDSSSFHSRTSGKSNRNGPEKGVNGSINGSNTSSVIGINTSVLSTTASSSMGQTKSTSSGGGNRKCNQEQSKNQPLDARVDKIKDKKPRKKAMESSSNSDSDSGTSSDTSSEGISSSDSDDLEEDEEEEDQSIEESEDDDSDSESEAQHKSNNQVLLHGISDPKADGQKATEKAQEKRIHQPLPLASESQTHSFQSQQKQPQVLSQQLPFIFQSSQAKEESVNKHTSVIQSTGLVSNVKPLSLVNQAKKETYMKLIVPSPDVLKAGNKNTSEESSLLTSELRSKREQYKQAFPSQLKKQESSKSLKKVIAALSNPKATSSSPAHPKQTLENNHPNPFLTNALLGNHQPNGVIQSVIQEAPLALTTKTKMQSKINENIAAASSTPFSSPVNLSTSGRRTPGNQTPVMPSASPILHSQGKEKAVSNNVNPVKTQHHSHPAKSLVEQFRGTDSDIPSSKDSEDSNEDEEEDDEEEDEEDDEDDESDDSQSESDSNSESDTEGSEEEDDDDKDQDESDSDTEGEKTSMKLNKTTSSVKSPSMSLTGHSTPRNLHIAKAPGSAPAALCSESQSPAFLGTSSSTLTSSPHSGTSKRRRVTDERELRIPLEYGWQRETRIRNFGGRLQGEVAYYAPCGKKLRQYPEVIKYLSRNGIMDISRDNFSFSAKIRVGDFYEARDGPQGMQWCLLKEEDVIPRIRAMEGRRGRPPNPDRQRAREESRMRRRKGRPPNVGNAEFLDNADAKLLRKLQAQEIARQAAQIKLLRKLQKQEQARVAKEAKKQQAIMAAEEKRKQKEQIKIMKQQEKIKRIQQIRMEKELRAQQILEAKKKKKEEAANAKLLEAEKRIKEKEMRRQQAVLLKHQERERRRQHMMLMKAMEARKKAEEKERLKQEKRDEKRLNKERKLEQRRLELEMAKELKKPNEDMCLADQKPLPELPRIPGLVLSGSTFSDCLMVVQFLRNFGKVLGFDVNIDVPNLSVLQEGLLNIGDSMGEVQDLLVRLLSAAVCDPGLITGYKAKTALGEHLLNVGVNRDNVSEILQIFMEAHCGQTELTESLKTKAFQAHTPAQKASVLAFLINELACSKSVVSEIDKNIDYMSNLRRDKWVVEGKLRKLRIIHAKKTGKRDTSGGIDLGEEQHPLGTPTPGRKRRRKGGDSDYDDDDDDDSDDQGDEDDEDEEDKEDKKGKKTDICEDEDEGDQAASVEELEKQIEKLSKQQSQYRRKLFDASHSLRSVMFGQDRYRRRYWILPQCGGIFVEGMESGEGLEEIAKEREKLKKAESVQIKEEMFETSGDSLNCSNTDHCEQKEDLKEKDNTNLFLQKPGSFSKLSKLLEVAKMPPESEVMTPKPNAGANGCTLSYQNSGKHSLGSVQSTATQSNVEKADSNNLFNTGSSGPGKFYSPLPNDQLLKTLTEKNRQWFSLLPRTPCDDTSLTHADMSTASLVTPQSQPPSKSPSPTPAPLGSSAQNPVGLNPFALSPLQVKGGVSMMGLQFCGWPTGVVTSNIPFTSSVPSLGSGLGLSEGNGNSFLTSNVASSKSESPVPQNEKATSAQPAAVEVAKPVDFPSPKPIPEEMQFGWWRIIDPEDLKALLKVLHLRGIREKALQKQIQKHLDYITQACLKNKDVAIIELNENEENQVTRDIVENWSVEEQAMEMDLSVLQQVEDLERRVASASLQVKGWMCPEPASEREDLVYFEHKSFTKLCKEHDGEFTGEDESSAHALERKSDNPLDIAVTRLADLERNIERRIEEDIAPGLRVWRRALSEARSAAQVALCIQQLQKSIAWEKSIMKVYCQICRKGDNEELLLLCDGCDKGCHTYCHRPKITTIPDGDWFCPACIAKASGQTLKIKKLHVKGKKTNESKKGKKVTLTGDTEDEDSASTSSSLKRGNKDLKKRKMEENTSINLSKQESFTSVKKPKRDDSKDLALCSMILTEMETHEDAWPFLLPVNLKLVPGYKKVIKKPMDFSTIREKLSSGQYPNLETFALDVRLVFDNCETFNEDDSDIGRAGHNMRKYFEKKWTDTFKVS
#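 BAZ2B (50 nM) with biotin-H3(5-23)K14Ac peptide (50 nM) in PBS pH 7.4, 0.01% Tween-20, preformed 30 min, then compound 30 min at room temperature; top concentration 110uM. AlphaScreen streptavidin donor/nickel chelate acceptor beads (10 ug/mL final), 20 min dark, signal read.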
# PI5P4Ka inh – PI5P4K alpha (human) kinase inhibition. max response, %. P48426. AID 652105. hit rate 1.2% among 330,000. PI5P4Kalpha enzyme, ADP-Glo luminescence, 60 min; active compounds read low; active means max response of -50% or lower; inconclusive means between -30% and -50%; inactive means -30% or higher; further: value at the top dose of about 77 µM; on the % scale 0 is the no-effect control and ±100 the full control effect
#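 Quantitative HTS of the MLSMR library against PI5P4Kalpha with substrate. ATP added last at 5 microM final; room temperature, 60 minutes. Remaining ATP depleted, ADP converted and read as luminescence.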
# Starred values were filed as active, the others as inactive; ? = inconclusive; / = no result shown; ! = not confirmed by another sample; [ ] = another dose, or the depositor's remark. Unless noted, the call rests on the fitted dose curve; in most records, active means well fitted inhibition curve with a large enough effect; inconclusive means small, poorly fitted or top-dose-only effect; inactive means no such curve, though single readings can be large or run the other way.
SMILES,L3MBTL1 block,HP1b chromo inh,G9a block,JMJD2A Tudor inh,BAZ2B block,PI5P4Ka inh
CCN1C(=NCCOC)N[C@@H](c2cccc(C(F)(F)F)c2)C(C(=O)OC)=C1C,7%,32%,/,16µM*,?,-4
CCN(CC)CCCNC(=O)CN1C(=O)CCn2nc(-c3cn(C)c4ccccc34)cc21,/,21%[57 µM],-2%[59 µM],-18%,-15%,/
O=C1CSc2ccccc2N1,/,37%,/,-23%,/,-5
CC(=O)Nc1ccc(-c2nnc(SCC(=O)Nc3ccc4c(c3)oc3ccccc34)n2C)cc1,9%,44%,32%[0.501 µM],100µM*,1%[57.1 µM],1
COc1ccc(N2CCN(C(=O)c3cccn4c(=O)c5ccc(Cl)cc5nc34)CC2)cc1,/,63%,13%[59 µM],-17%,0%,/
O=C(Nc1cc(S(=O)(=O)N2CCOCC2)ccc1O)c1ccc2c(c1)S(=O)(=O)c1ccccc1C2=O,-3%,?,4.5µM*,?,?,-27
CCOC(=O)c1cc(S(=O)(=O)N2CCN(c3ccc(C(C)=O)cc3)CC2)[nH]n1,/,21%[57 µM],13µM*,-9%,?,/
CCc1ccc2c(CN3CCc4cc(OC)c(OC)cc4C3)cc(=O)oc2c1,-11%,33%,8.9µM*,-16%,-37%,-2
CCCCOc1ccc(CNC(=O)c2cnc3sc(N4CCC(C)CC4)nn3c2=O)cc1,/,52%,13%[59 µM],-14%,23%,/
COC(=O)C1=C(C)N(Cc2ccccc2)C(=NCC(C)C)N[C@H]1c1cccc(F)c1,0%,11%,2%[12.7 µM],25µM*,?,1
CCn1c(=S)[nH]c2cc(S(=O)(=O)N3CCCCC3)ccc21,/,-22%,?,79µM*,4%,/
CCS(=O)(=O)c1ncc(Cl)c(C(=O)Nc2ccc(S(=O)(=O)N3CCCC(C)C3)cc2)n1 (stereo not drawn),/,-5%[57 µM],79µM*,?,-24%[57.1 µM],0
O=C(CCCCCn1c(SCc2ccncc2)nc2ccccc2c1=O)NCc1ccco1,?,1%,?,25µM*,50µM*,/
O=C(CC(Nc1cccc(Cl)c1Cl)C(=O)O)c1ccccc1 (stereo not drawn),1%,50%,28µM*,-2%,-38%,-5
COc1ccc(-c2cc(C(=O)Oc3cccc(C)c3C)c3ccccc3n2)cc1,/,25%,83%[59 µM],59%,43%,/
COc1cc(O)c2c(=O)cc(-c3ccc(OC)c(-c4c(O)cc(O)c5c(=O)cc(-c6ccc(O)cc6)oc45)c3)oc2c1,/,/,7%[2.33 µM],/,/,/
CC(C)OC(=O)c1c(NC(=O)c2cc3nc(-c4ccccc4)cc(C(F)(F)F)n3n2)sc2c1CCCC2,/,-6%,13µM*,-20%,-2%,/
O=c1[nH]c2ccc(Cl)cc2c(-c2ccccc2)c1SC(=S)N1CCOCC1,/,-20%,?,?,-34%,?
COc1cc(NC(=O)CSc2ccc(-c3sc(-c4ccccc4)nc3C)nn2)cc(OC)c1,/,42%,7%[59 µM],-1%,-3%,/
CCN(CC(=O)Nc1ccc(OC)cc1)C(=O)c1ccc2c(c1)NC(=O)CS2,3%,-5%,45µM*,-16%,5%,2
CCOC(=O)C(C)NC(=O)c1cc2c(=O)[nH]c3ccc(C)cc3c2s1 (stereo not drawn),/,34%,-3%[59 µM],1%,6%,/
COc1ccc2c(c1)c(=O)oc1cc(OCC(=O)N3CCc4ccccc4C3)ccc12,/,1%,3.2µM*,56µM*,40µM*,/
O=C(NNS(=O)(=O)c1ccccc1[N+](=O)[O-])c1cc2ccccc2cc1O,/,3%,1.6µM*,-35%,?,?
O=C(O)c1ccc(/C=N/NC(=O)c2cc3ccccc3cc2O)cc1,32µM*,-6%,/,-29%,/,?
CC(C)Cn1c(=O)c2ccccc2n2c(CCC(=O)Nc3ccc(F)c(F)c3)nnc12,/,29%,-1%[59 µM],0%,-1%,/
SMILES,L3MBTL1 block,HP1b chromo inh,G9a block,JMJD2A Tudor inh,BAZ2B block,PI5P4Ka inh
S=C(NCCCc1cnc[nH]1)NCCCN(CCc1ccc(Cl)cc1)c1ccc(Br)cn1,/,?,/,45µM*,/,/
O=C(NNc1ccccc1[N+](=O)[O-])NC1CCCCC1,13%,20%,50µM*,-9%,-19%,1
CCOC(=O)c1ccc2c(c1)nc(SC/C(O)=C(\C#N)c1nc3ccccc3[nH]1)n2CC,-2%,28%,50µM*,-29%,-2%,-21
Cc1ccccc1C1C(C#N)=C2N=C(N)c3c(sc4c3CCCCC4)N2C2=C1C(=O)CCC2 (stereo not drawn),-19%,16%,?,-23%[57.1 µM],45µM*,-19
COc1ccc(-n2c3c(cc(-c4nc(-c5ccc(C)cc5)cs4)c2=O)C(=O)CC(C)(C)C3)cc1,/,76%,2%[59 µM],3%,7%,/
Cc1ccc2nc(-c3ccc(Cl)c(NC(=O)COc4cccc(C)c4C)c3)oc2c1,/,27%,-1%[59 µM],4%,-13%,/
Brc1ccccc1C1CC(c2ccccc2)=Nc2ccccc2N1 (stereo not drawn),-10%,-24%,?,40µM*,?,7
CCc1ccc(S(=O)(=O)c2nnn3c2nc(NC2CCCC2)c2sccc23)cc1,/,46%,-5%[59 µM],9%,-3%,/
CCOC(=O)CC(NS(=O)(=O)c1ccc2[nH]c3c(c2c1)CCCC3)c1ccccc1Cl (stereo not drawn),/,?,6.3µM*,35µM*,35µM*,/
O=C(Nc1nonc1-c1ccc(Cl)cc1)c1ccccc1F,/,9%,4%[59 µM],-14%,6%,/
CCn1c(-c2ccc3[nH]c(C)c(C)c3c2)n[nH]c1=S,-12%,-26%,2.8µM*,22µM*,?,/
Cc1ccc(OCc2ccc(C(=O)O)o2)c([N+](=O)[O-])c1,-7%,20%,50µM*,-11%,-4%,-17
Cc1cc(C(=O)COC(=O)c2n[nH]c(=O)c3ccccc23)c(C)n1C,-9%,15%,?,-25%,4%,0
CCN1CCc2[nH]c3ccccc3c2C1,/,41%,25%,-4%,-2%,1
CC(C)C(NC(=O)/C(=C/c1ccco1)NC(=O)c1ccc(Br)o1)C(=O)O (stereo not drawn),/,28%,22µM*,?,?,0
CCc1ccc(S(=O)(=O)c2cn(C)c3cc(F)c(F)cc3c2=O)cc1,/,26%,-27%[59 µM],-6%,-3%,/
NC(=O)c1c(NC(=O)CSc2nc3c(c(C(F)(F)F)n2)CCc2ccccc2-3)sc2c1CCCC2,-1%,21%,?,-4%,9%,/
CCCOc1ccc(N2C(=O)C3C(C(C)C)NC4(C(=O)c5ccccc5C4=O)C3C2=O)cc1 (stereo not drawn),/,16%,?,-18%,-5%,/
Cc1cc(C)cc(C(=O)NC(CC(N)=O)c2ccc(NC3CCCCCCC3)c([N+](=O)[O-])c2)c1 (stereo not drawn),-1%,29%,?,-22%,-34%,-3
O=[N+]([O-])c1ccc(Sc2nnnn2-c2ccccc2)nc1,-24%,30%,-34%,-31%,-31%,-5
